Compound activity (PubChem)
The list is not random: actives were taken first. Their share in the collection is about 3%.
PAFAH1B2 FP inh = PAFAH1B2 (human) inhibition. recombinant PAFAH1B2, FP-rhodamine activity probe, fluorescence polarization. 1.2% of 340,000 active. inhibition, % at 3.39 µM. AID 492953. P68402;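 active means inhibition above the mean of all tested compounds plus 3 SD, cut at about 24% in these data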;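 further: 0% = enzyme with DMSO and 100% = wells lacking PAFAH1B2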
Target sequence (P68402 whole entry, looked up): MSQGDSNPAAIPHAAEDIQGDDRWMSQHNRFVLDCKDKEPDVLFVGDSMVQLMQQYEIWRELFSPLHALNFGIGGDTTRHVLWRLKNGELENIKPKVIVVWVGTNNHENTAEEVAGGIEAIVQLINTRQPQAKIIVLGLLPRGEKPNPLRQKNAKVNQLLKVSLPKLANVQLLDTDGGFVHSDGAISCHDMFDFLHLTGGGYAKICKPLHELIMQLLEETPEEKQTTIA
PP5 inh = PP5 (human) phosphatase inhibition. purified PP5c, OMFP substrate fluorescence. inhibition, % at 6.7 µM. 0.18% of 320,000 active. AID 1987;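 active means inhibition above the campaign's mean inhibition across all tested compounds plus 3 SD, cut at about 9.5% in these data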;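 further: 0% = DMSO only and 100% = 100 µM cantharidin control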
pPAFAH inh = inhibitors of human plasma PAF acetylhydrolase (pPAFAH); 1.5% of 330,000 active; inhibition, % at 3.39 µM; AID 463082; recombinant pPAFAH, FP-rhodamine probe fluorescence polarization;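 active means inhibition above the mean inhibition across the screen plus 3 SD, cut at about 25% in these data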;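 further: inhibitors block binding of the rhodamine activity-based probe so polarization drops; 0% = enzyme with DMSO and 100% = wells lacking pPAFAH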
PAFAH2 FP inh = inhibitors of human PAFAH2; inhibition, % at 3.39 µM; recombinant PAFAH2, FP-rhodamine activity probe, fluorescence polarization; 0.99% of 340,000 active;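 active means inhibition above the mean over all tested compounds plus 3 SD, cut at about 30% in these data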;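 further: inhibitors block probe labeling of enzyme so polarization drops; 0% = enzyme with DMSO and 100% = wells lacking PAFAH2 protein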
PAFAH1B3 FP inh = PAFAH1B3 (human) inhibition; recombinant PAFAH1B3, FP-rhodamine probe, fluorescence polarization; inhibition, % at 3.39 µM; 0.28% of 340,000 active; AID 492972;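 active means inhibition above the screen-wide average of all tested compounds plus 3 SD, cut at about 25% in these data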;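 further: 0% = enzyme with DMSO only and 100% = wells lacking PAFAH1B3 protein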
Target sequence (Q15102 whole entry, looked up): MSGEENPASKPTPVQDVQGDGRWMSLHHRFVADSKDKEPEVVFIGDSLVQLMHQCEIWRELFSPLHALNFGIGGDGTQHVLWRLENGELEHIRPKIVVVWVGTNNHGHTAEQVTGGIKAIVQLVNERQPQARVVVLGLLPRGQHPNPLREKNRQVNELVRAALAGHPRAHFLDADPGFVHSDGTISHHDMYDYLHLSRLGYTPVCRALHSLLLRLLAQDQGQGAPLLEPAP
Fh CTSL1 inh = counter-screen for PFM18AAP inhibitors: inhibitors of F. hepatica cathepsin L1; 0.49% of 300,000 active; AID 1906; inhibition, % at 5.96 µM; recombinant F. hepatica cathepsin L1, Z-Leu-Arg-MCA fluorescence;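 active means inhibition above the mean of all tested compounds plus 3 SD, set per screening campaign, cut at about 17% in these data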;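 further: 0% = plate median of test compound wells and 100% = 1 µM Z-Phe-Ala-diazomethylketone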
* marks the source's active call; other numbers are inactive results; · = not tested or not shown.

SMILES | PAFAH1B2 FP inh | PP5 inh | pPAFAH inh | PAFAH2 FP inh | PAFAH1B3 FP inh | Fh CTSL1 inh
CCOc1ccc(Cl)cc1S(=O)(=O)N1CCC(C(=O)NCc2ccncc2)CC1 | -2 | -1 | -2 | 1 | 0 | -10
NC(=O)CCN(C(=O)c1cccc(S(=O)(=O)N2CCc3ccccc32)c1)c1ccccc1 | 27* | -1 | -1 | -3 | 4 | ·
O=C(CO/N=C/c1ccc(OC(F)F)cc1)NC1CCCCC1 | 1 | 2 | 0 | -2 | 6 | 0
CN(Cc1ccccc1)C(=O)COC(=O)c1ccc2ccccc2n1 | 5 | -2 | 25* | 5 | 5 | -1
O=C(NCc1ccc2c(c1)OCO2)c1ccc(CSCc2ccc(Cl)cc2)o1 | 26* | 9 | 18 | 0 | 6 | 2
COc1ccccc1CNC(=O)COC(=O)C1CC1 | -6 | 2 | -1 | 24 | 3 | ·
O=C(O)C1C2C=CC3(CN(c4cccc(C(F)(F)F)c4)C(=O)C13)O2 (configuration not stated) | 25* | 2 | 2 | 1 | 6 | -4
CCOC(=O)c1c(NC(=O)CSc2nnc(CNc3ccc(OC)cc3)n2C)sc(C)c1C | 26* | 4 | 4 | 8 | 8 | -2
O=C1c2ccccc2C(=O)c2c(Nc3ccc(CCO)cc3)ccc(O)c21 | -1 | 5 | 31* | 11 | 12 | 1
COc1ccc(C(=O)OCC(=O)NC(=O)NC2CCCC2)c(O)c1 | 1 | -2 | 0 | 2 | 3 | 2
O=C1CC[C@@H]2C[C@@]3(C[C@@H]4CCN1[C@H]24)Nc1cc([N+](=O)[O-])ccc1NC3=NCc1ccccc1 | 2 | · | · | 7 | 5 | ·
Cc1cc[n+](C2=C([O-])c3ccccc3C(=O)/C2=N\S(=O)(=O)c2cccs2)cc1C | -4 | 4 | 1 | -7 | -4 | 27*
COc1ccccc1N1CCN(Cc2cc(Br)c(O)c3ncccc23)CC1 | 4 | 7 | 30* | 10 | 9 | -12
COc1ccc(NC(=O)COC(=O)c2cc(C)oc2C)cc1OC | 6 | 0 | 4 | 6 | 2 | ·
COc1cccc(/C=C2/Sc3ccc(C(=O)NCCCN4CCCC4)cc3NC2=O)c1 | -1 | 1 | 11 | 0 | 9 | 1
CC1=C(C(=O)OCc2cc(C)on2)N2C(=O)[C@@H](NC(=O)OCc3cc(C)on3)[C@H]2SC1 | 4 | 0 | 5 | 6 | 6 | ·
CC(C)C[C@H](NC(=O)OC(C)(C)C)c1nnc(SCC(=O)Nc2ccc(Br)cc2)o1 | 8 | 8 | 4 | 3 | -1 | 99*
CC[C@]12c3[nH]c4ccc(OC)cc4c3CCN1C(=O)C(CC(=O)NCCCN(C)C)C[C@@H]2C(=O)N1CCN(C(=O)c2ccco2)CC1 (some centres not stated) | -2 | · | -2 | -4 | 0 | ·
Cc1cc(=O)[nH]c(N/N=C/c2cc(C)n(-c3ccccc3)c2C)n1 | 2 | 1 | 31* | 1 | -2 | -2
COc1ccc(/C=C(\C#N)C(=O)Nc2cccc3ncccc23)cc1OC | 2 | -1 | 1 | -1 | 9 | -1
O=C(O)c1ccc(CNC(=O)c2ccccc2NC(=O)c2cccc([N+](=O)[O-])c2)cc1 | 0 | -1 | 5 | -6 | 2 | -5
Cc1cccc(Cn2ncc(Cl)c(Cl)c2=O)c1 | 3 | -2 | -4 | -7 | -9 | 2
O=C1Cc2ccccc2C(=O)N1OCc1ccc(Cl)cc1 | 25* | 0 | 5 | 7 | 8 | 1
COc1ccc(/C=N/N=C2/NC(=O)C(CC(=O)O)S2)cc1OCc1ccc(Cl)cc1 (configuration not stated) | 3 | 3 | 10 | 3 | 3 | 1
O=C(Cn1ncc2c(=O)oc3ccccc3c21)N(Cc1ccco1)C1CCCCC1 | 3 | 0 | 7 | -3 | -5 | 44*
SMILES | PAFAH1B2 FP inh | PP5 inh | pPAFAH inh | PAFAH2 FP inh | PAFAH1B3 FP inh | Fh CTSL1 inh
Cc1ccc(-c2csc(NC(=O)c3ccc([N+](=O)[O-])o3)n2)cc1 | 3 | 3 | 16 | 4 | 13 | 17*
COc1ccc(OC)c(NC(=O)CCCCCn2nnc3ccccc3c2=O)c1 | -4 | -2 | -2 | -2 | 3 | 0
COc1cccc(-c2nc(NCc3ccccc3)c3ccccc3n2)c1O | 7 | 2 | 11 | 2 | -2 | 21*
O=C(CSc1nnc(-c2ccccc2)n1-c1ccccc1)c1ccc[nH]1 | 13 | 4 | 8 | -2 | 4 | -1
CCOc1ccc(NC(=O)CN(C)C(=O)C2CCN(C(=O)c3ccc(Cl)cc3)CC2)cc1OCC | 8 | -1 | 4 | 3 | 4 | ·
C/C(=N/NC(=O)c1ccc(-c2ccccc2)cc1)c1cc(O)cc(O)c1 | -2 | · | · | -8 | -8 | ·
CSCCC(NS(=O)(=O)c1ccc2c(c1)c(=O)n(C)c(=O)n2C)C(=O)NC1CCN(Cc2ccccc2)CC1 (configuration not stated) | 5 | 9 | 0 | 9 | 5 | 40*
O=C(NCCCc1ccccc1)c1cccc(Br)c1 | 8 | -1 | 3 | 9 | 5 | -5
O=C(NCCCN1CCCCC1)c1ccc(CS(=O)c2ccc(F)cc2)o1 (configuration not stated) | 2 | 0 | 1 | 7 | 2 | 9
S=C1Cc2ccccc2N1 | 18 | · | · | 41* | 29* | ·
CCN(CC)CCN(C(=O)CCS(=O)(=O)c1ccccc1)c1nc2c(C)cc(C)cc2s1 | 1 | 2 | 3 | 3 | 1 | 40*
NC(CCCCc1ccccc1)c1cccc2ccccc12 (configuration not stated) | · | 2 | 1 | · | · | 2
O=C(O)c1ccc(Cl)c(S(=O)(=O)N(Cc2ccccc2)c2ccc(F)cc2)c1 | 33* | 1 | 5 | 2 | -6 | -1
Cc1ccc(S(=O)(=O)/C(=C/Cl)NC(=O)c2ccccc2)cc1 | 2 | 0 | 2 | 20 | 15 | 97*
Cc1nnc(-c2cccc(Br)c2)c2cn(-c3ccccc3)nc12 | 6 | 3 | 25* | -6 | 7 | -2
NC(=O)c1ccc(NC(=O)COC(=O)CCSc2ccccc2)cc1 | 4 | -3 | 10 | -6 | 1 | -67
COCc1c(C(=O)NC(C)c2ccc(S(N)(=O)=O)cc2)oc2ccccc12 (configuration not stated) | -1 | 3 | 5 | -2 | 3 | -1
COc1ccc(N2C(=O)C(Cl)=C(N3CCOCC3)C2=O)cc1 | 1 | 0 | -10 | 6 | 11 | 14
CC(=O)Oc1oc(-c2ccccc2)nc1/C=N/c1ccccn1 | 4 | 0 | 6 | 9 | 10 | 26*
COc1ccc(C2CC(c3ccccc3)=NN2C(=O)COC(=O)c2cccnc2Cl)cc1 (configuration not stated) | 3 | 1 | -6 | 2 | -1 | -1
